Data as given in ChEMBL document CHEMBL1961873, “Compounds: GSK PKIS; Assays: Nanosyn kinase panel” (2012).

Experiments:
[1] = biological target: T1, Aurora kinase A (Homo sapiens) (UniProt O14965); conditions: at 1 µM;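 further: values are mean percent inhibition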
T1 sequence (whole entry): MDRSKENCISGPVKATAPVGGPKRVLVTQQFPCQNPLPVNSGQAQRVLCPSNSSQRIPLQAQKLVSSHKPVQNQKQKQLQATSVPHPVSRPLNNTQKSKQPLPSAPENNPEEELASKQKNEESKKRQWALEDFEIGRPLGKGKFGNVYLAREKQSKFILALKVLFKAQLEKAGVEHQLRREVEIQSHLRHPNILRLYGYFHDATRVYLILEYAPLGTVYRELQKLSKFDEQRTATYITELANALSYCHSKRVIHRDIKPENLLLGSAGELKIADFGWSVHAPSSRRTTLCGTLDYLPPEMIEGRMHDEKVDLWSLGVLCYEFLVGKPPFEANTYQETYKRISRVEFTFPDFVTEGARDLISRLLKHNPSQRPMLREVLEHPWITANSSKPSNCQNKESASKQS

[2] = biological target: Aurora kinase B (Homo sapiens) (UniProt Q96GD4); conditions: at 0.1 µM
[3] = biological target: Aurora kinase B (Homo sapiens) (UniProt Q96GD4); conditions: at 1 µM
[4] = biological target: T2, Aurora kinase C (Homo sapiens) (UniProt Q9UQB9); conditions: at 0.1 µM
T2 sequence (whole entry): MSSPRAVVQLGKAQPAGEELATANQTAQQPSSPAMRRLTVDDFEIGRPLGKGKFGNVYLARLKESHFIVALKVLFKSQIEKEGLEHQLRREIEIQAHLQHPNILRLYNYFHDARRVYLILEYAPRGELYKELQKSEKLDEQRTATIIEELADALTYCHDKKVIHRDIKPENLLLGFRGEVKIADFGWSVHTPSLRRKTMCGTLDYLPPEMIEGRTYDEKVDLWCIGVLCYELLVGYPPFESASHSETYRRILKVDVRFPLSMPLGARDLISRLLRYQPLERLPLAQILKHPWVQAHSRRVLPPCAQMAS

[5] = biological target: T2, Aurora kinase C (Homo sapiens); conditions: at 1 µM
[6] = biological target: Serine/threonine-protein kinase 10 (Homo sapiens) (UniProt O94804); conditions: at 0.1 µM
[7] = biological target: Serine/threonine-protein kinase 10 (Homo sapiens) (UniProt O94804); conditions: at 1 µM
[8] = biological target: T3, Mitogen-activated protein kinase kinase kinase kinase 2 (Homo sapiens) (UniProt Q12851); conditions: at 0.1 µM
T3 sequence (whole entry): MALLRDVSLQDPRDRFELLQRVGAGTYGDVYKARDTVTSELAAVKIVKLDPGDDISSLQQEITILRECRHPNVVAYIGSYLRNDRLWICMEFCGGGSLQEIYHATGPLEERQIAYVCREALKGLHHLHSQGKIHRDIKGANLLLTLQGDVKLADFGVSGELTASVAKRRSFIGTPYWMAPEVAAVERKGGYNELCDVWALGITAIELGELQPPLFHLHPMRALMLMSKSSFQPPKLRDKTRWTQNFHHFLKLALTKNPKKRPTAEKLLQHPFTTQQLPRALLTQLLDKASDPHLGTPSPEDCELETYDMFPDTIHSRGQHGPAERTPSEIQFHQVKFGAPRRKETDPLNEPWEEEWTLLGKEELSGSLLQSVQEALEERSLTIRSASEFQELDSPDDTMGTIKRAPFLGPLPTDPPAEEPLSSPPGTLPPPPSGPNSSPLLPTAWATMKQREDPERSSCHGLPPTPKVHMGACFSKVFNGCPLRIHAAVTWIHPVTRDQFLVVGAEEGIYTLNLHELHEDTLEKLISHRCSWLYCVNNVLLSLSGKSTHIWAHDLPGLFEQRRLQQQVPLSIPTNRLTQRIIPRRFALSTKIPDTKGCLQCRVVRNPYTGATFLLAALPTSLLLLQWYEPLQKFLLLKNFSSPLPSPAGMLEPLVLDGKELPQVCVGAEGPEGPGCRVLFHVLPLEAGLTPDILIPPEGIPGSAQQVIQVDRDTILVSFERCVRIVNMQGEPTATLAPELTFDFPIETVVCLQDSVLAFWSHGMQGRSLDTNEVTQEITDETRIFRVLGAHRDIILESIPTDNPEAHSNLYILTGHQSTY

[9] = biological target: T3, Mitogen-activated protein kinase kinase kinase kinase 2 (Homo sapiens); conditions: at 1 µM
[10] = biological target: Mitogen-activated protein kinase kinase kinase kinase 4 (Homo sapiens) (UniProt O95819); conditions: at 0.1 µM
[11] = biological target: Mitogen-activated protein kinase kinase kinase kinase 4 (Homo sapiens) (UniProt O95819); conditions: at 1 µM
[12] = biological target: Dual specificity mitogen-activated protein kinase kinase 1 (Homo sapiens) (UniProt Q02750); conditions: at 0.1 µM
[13] = biological target: Dual specificity mitogen-activated protein kinase kinase 1 (Homo sapiens) (UniProt Q02750); conditions: at 1 µM
[14] = biological target: Misshapen-like kinase 1 (Homo sapiens) (UniProt Q8N4C8); conditions: at 0.1 µM
[15] = biological target: Misshapen-like kinase 1 (Homo sapiens) (UniProt Q8N4C8); conditions: at 1 µM
[16] = biological target: T4, Serine/threonine-protein kinase 4 (Homo sapiens) (UniProt Q13043); conditions: at 0.1 µM
T4 sequence (whole entry): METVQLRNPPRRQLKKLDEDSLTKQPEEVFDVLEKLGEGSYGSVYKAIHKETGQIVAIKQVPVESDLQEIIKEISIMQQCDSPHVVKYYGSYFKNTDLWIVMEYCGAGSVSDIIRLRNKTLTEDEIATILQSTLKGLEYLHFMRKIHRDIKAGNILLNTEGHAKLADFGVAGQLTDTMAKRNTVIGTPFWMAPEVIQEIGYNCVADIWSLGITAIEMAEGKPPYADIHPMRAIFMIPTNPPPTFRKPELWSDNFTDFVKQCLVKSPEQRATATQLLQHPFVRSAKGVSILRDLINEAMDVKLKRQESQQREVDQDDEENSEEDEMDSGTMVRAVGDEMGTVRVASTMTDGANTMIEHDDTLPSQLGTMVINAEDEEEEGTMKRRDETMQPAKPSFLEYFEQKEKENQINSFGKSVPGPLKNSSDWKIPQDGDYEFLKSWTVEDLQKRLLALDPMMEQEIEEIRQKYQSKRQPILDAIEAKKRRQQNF

[17] = biological target: T4, Serine/threonine-protein kinase 4 (Homo sapiens); conditions: at 1 µM
[18] = biological target: T5, Serine/threonine-protein kinase 3 (Homo sapiens) (UniProt Q13188); conditions: at 0.1 µM
T5 sequence (whole entry): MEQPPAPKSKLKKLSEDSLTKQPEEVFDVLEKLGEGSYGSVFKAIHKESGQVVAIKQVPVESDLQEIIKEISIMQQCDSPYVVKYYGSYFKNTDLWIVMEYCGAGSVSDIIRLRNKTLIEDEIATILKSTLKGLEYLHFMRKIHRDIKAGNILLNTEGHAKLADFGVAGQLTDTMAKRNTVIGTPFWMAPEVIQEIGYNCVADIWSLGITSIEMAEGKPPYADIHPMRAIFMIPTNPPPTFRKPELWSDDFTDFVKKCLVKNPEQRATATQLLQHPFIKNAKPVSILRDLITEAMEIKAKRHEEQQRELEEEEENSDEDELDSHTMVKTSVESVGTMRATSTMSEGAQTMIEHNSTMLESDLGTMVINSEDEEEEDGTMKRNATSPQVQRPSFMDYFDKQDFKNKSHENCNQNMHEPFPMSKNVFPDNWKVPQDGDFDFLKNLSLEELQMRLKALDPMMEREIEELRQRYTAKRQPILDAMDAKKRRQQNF

[19] = biological target: T5, Serine/threonine-protein kinase 3 (Homo sapiens); conditions: at 1 µM
[20] = biological target: Serine/threonine-protein kinase 26 (Homo sapiens) (UniProt Q9P289); conditions: at 0.1 µM
Sequence of Serine/threonine-protein kinase 26 (Homo sapiens) (Q9P289 2-416 limits assumed): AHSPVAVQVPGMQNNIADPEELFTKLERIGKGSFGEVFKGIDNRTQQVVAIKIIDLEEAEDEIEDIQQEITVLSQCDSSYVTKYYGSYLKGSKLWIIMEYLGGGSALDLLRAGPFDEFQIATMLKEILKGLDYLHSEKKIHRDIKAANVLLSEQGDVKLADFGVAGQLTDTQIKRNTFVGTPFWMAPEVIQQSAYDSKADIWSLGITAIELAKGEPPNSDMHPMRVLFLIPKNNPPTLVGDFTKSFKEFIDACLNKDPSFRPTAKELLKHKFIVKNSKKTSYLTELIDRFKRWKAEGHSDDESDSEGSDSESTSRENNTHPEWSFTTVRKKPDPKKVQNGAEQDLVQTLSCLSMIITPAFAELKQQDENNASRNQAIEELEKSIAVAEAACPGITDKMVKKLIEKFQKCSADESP

Sequence of Misshapen-like kinase 1 (Homo sapiens) (Q8N4C8 whole entry, looked up): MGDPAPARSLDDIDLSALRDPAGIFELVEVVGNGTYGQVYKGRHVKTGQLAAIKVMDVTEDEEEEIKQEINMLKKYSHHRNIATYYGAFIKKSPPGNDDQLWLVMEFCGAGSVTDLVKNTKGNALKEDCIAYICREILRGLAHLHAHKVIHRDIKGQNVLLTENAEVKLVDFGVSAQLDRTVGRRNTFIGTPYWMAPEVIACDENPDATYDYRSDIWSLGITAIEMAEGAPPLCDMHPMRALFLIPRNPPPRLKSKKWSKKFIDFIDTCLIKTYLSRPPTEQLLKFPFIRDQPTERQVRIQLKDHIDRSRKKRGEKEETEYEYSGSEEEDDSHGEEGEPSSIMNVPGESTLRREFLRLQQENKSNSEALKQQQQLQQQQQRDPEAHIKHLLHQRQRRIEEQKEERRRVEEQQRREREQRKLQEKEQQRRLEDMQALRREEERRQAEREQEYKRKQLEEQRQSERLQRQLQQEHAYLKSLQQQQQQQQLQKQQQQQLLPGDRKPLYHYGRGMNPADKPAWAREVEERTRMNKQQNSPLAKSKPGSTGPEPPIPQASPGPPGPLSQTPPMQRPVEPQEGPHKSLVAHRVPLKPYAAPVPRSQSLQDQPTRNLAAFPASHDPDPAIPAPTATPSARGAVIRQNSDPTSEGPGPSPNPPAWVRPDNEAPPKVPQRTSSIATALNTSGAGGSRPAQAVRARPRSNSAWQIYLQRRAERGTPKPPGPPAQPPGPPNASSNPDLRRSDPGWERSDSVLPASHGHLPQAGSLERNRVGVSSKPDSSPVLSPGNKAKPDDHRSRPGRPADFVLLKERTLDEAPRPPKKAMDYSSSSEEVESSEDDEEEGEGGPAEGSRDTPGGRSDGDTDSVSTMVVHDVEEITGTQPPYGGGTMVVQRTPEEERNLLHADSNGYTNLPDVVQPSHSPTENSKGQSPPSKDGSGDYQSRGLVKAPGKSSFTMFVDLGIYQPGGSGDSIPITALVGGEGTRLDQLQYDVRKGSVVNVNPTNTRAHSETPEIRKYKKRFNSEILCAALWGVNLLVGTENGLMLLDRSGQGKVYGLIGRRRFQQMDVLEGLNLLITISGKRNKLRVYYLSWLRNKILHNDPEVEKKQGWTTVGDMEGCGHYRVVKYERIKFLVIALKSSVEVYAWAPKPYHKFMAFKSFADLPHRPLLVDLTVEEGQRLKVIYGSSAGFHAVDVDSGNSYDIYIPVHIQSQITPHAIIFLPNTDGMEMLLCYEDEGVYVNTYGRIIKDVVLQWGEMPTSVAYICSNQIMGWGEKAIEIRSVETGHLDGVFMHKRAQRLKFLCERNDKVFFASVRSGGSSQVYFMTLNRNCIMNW
Sequence of Aurora kinase B (Homo sapiens) (Q96GD4 whole entry): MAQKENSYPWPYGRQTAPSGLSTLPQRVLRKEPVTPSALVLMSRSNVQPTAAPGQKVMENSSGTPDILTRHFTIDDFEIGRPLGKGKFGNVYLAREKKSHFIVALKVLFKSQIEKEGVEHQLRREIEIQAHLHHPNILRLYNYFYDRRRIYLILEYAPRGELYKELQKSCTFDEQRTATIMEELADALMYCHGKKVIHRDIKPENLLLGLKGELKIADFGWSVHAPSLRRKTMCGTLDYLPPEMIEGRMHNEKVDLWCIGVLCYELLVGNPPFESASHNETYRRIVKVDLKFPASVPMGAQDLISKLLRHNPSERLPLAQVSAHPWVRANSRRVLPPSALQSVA
Sequence of Dual specificity mitogen-activated protein kinase kinase 1 (Homo sapiens) (Q02750 whole entry): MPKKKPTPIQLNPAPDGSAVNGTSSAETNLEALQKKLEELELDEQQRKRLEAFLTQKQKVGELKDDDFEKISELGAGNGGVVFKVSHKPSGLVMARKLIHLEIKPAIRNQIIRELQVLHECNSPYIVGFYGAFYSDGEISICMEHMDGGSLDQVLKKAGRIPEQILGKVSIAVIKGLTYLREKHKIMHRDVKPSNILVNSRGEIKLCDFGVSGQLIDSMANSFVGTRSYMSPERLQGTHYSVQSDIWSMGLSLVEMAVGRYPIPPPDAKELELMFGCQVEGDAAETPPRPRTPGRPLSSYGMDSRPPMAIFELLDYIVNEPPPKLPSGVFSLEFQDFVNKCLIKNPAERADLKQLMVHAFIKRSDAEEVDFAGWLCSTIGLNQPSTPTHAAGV
Sequence of Serine/threonine-protein kinase 10 (Homo sapiens) (O94804 whole entry, looked up): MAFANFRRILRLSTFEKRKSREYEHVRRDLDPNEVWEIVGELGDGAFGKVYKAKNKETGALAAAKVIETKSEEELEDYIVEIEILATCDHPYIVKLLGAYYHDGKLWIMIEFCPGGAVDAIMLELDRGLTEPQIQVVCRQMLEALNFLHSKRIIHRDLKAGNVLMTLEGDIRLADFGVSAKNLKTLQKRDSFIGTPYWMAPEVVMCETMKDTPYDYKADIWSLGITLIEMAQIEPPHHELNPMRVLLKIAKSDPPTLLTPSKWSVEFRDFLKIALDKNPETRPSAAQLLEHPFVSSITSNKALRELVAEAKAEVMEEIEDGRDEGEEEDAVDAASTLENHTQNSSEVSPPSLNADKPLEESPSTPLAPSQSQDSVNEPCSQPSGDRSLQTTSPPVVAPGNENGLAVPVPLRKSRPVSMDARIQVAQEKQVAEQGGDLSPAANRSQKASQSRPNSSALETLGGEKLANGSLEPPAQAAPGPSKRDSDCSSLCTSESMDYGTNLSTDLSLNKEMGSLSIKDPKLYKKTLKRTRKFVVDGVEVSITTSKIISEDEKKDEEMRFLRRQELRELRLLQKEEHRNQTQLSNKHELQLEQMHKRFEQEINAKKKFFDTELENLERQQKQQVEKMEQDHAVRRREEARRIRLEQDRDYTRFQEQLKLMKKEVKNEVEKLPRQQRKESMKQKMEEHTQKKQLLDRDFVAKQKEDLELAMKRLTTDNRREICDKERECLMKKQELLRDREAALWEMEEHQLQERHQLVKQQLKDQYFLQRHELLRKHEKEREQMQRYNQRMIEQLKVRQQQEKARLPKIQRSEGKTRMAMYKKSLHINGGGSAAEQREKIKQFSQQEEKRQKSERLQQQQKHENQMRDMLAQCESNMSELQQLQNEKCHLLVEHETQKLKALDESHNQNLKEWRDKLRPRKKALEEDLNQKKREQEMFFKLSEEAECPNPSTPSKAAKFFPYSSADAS
Sequence of Mitogen-activated protein kinase kinase kinase kinase 4 (Homo sapiens) (O95819 2-1239 limits assumed): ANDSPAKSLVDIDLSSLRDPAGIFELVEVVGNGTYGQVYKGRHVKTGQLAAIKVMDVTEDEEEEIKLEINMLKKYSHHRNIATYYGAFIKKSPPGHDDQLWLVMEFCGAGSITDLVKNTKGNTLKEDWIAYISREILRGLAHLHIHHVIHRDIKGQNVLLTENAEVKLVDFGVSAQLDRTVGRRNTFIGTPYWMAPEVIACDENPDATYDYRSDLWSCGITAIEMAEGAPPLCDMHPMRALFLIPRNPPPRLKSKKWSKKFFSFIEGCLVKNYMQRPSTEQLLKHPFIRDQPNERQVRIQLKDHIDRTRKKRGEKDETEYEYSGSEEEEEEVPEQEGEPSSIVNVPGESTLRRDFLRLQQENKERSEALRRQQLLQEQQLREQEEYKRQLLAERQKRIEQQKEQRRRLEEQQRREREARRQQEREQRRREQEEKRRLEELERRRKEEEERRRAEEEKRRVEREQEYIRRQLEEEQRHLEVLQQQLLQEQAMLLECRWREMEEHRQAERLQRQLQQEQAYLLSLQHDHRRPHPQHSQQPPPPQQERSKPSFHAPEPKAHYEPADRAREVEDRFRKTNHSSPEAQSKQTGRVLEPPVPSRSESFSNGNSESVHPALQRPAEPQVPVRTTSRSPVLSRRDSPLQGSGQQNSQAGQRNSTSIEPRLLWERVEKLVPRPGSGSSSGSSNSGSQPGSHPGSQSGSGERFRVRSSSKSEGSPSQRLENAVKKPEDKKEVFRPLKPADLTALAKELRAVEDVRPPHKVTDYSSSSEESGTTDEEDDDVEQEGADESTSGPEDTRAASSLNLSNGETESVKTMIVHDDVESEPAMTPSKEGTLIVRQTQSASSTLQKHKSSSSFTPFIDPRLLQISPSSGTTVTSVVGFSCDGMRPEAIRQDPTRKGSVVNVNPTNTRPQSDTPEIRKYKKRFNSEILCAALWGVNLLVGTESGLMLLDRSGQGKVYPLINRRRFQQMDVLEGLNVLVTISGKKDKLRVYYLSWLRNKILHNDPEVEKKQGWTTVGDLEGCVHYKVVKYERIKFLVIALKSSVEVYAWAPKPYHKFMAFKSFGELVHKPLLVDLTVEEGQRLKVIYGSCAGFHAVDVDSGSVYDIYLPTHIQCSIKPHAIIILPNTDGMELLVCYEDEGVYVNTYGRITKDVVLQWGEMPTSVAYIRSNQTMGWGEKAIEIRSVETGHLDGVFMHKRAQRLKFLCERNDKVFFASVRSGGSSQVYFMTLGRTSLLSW

Row | SMILES | inhibition [1] | inhibition [2] | inhibition [3] | inhibition [4] | inhibition [5] | inhibition [6] | inhibition [7] | inhibition [8] | inhibition [9] | inhibition [10] | inhibition [11] | inhibition [12] | inhibition [13] | inhibition [14] | inhibition [15] | inhibition [16] | inhibition [17] | inhibition [18] | inhibition [19] | inhibition [20]
1 | Fc1ccc(-c2nn3ncccc3c2-c2ccnc(Nc3ccc4c(c3)OCCO4)n2)cc1 | 33.7% | 4.26% | 12.2% | 1.04% | 22.9% | 10.8% | 41.8% | 1.14% | 12.1% | 20.1% | 73.2% | 5.8% | 11.7% | 16.4% | 65.2% | 3.27% | 5.1% | 3.68% | 3.21% | -0.01%
2 | CCc1nn2ncccc2c1-c1ccnc(NC2CC2)n1 | 14.8% | 2.59% | 17.4% | 3.06% | 24.8% | 3.95% | 8.22% | 0.96% | 3.67% | 0.62% | 5.59% | 2.65% | 2.39% | 3.11% | 3.73% | 1.74% | 3.6% | 1.75% | 5.22% | -1.35%
3 | O=C(O[C@H]1CN[C@H](C#Cc2cc3ncnc(Nc4ccc(Cc5ccccc5)cc4)c3s2)C1)N1CCOCC1 | 1.29% | 1.27% | 2.04% | -0.18% | 5.53% | 3.08% | 7.29% | 0.39% | 0.86% | -0.42% | -0.81% | 1.32% | 1.73% | 3.34% | 1.04% | 1.14% | 3.13% | 3.94% | 3.64% | -0.29%
4 | COc1cccc(-n2ncc3c(N/N=C/c4ccc(F)cc4)ncnc32)c1 | 18.5% | 4.02% | 12.9% | 2.64% | 3.29% | 6.75% | 10.9% | 0.43% | 0.63% | 5.23% | 21.2% | 4.9% | 3.13% | 7.39% | 17.2% | 7.56% | 9.41% | 9.36% | 9.98% | -1.54%
5 | COc1ccc(-c2cc(-c3c[nH]nc3-c3ccccn3)ccn2)cc1 | 5.58% | 4.41% | 5.71% | 2.12% | -1.66% | 5.75% | 8.57% | 1.74% | 2.15% | 35.5% | 80.3% | 6.36% | 4.25% | 24.6% | 72.7% | 7.65% | 10.6% | 9.35% | 10.1% | -2.95%
6 | CN(C)CCOc1ccc(-c2nc(-c3ccncc3)c(-c3ccc4c(c3)CC/C4=N\O)[nH]2)cc1 | 12% | 1.63% | 6.16% | 1.74% | -1.31% | 22.1% | 69.2% | 0.69% | 3.44% | 9.59% | 47.2% | 4.37% | 3.23% | 8.74% | 37.3% | 4.67% | 6.56% | 4.63% | 4.58% | -1.19%
7 | COc1cc2ncn(-c3cc(OCc4ccccc4C(F)(F)F)c(C(=O)N(C)C)s3)c2cc1OC | 9.82% | 5.54% | 31.1% | 3.22% | 46.2% | 12.9% | 55.8% | 0.57% | 2.23% | 0.42% | 2.4% | 0.8% | 1.58% | 1.7% | 2.67% | -0.01% | 3.43% | 1.15% | 4.03% | 0%
